Screening results from PubChem BioAssay.
In the library only some 2.8% were active in any assay of this set; here they are far more common.
KDM5B inhibitor: inhibitors of human KDM5B histone demethylase. KDM5B demethylase, FDH-coupled NADH fluorescence (FDH is formaldehyde dehydrogenase). Potency, µM (doses to about 57.7 µM), most hits filed as inhibitors. Q9UGL1. AID 1347165. hit rate 2.6% among 220,000; active = well fitted inhibition curve with a large enough effect; inconclusive = small, poorly fitted or top-dose-only effect; inactive = no such curve, though single readings can be large or run the other way; also: nearly all actives have a fitted effect of over 70% in size
Target sequence (Q9UGL1 whole entry, looked up): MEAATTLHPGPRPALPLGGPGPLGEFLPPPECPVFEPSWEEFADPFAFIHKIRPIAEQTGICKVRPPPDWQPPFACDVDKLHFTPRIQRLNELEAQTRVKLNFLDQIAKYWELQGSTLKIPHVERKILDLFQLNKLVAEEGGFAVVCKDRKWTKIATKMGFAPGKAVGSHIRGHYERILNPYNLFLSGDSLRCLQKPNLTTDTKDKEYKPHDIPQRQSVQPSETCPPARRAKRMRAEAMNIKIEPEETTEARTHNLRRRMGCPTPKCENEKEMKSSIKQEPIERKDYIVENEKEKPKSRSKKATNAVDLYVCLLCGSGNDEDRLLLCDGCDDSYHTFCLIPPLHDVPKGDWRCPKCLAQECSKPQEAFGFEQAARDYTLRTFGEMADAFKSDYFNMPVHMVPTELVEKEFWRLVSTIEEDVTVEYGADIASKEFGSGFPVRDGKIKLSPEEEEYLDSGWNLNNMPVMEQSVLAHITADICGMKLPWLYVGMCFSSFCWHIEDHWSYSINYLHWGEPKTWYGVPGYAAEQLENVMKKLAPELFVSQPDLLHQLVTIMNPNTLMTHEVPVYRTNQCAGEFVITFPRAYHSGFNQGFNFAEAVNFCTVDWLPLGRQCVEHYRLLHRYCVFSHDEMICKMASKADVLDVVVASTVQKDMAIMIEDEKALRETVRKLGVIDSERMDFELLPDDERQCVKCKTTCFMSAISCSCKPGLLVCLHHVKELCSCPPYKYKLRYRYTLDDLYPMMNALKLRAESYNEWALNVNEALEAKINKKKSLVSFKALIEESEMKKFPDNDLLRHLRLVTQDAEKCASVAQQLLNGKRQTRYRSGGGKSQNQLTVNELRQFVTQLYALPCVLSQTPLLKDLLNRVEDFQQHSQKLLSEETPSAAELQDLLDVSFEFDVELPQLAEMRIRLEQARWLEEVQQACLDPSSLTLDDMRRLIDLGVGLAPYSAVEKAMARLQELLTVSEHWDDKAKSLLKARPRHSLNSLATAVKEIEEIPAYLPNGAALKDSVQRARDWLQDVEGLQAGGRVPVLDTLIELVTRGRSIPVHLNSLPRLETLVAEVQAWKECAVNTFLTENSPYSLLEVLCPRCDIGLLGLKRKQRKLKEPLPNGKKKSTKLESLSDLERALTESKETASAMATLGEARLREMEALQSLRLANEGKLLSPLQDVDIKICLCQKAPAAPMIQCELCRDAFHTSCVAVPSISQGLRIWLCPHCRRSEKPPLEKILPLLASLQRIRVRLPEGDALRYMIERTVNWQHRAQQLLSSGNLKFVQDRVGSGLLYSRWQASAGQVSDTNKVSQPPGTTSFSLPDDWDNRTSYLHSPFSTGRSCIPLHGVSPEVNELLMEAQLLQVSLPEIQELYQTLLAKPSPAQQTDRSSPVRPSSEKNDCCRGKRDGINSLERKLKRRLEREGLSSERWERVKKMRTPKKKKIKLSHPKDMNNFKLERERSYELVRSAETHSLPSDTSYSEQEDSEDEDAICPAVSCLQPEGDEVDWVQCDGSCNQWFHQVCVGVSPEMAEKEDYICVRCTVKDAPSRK
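Inhibition is measured as reduced NADH fluorescence generation from FDH coupling to formaldehyde release. Truncated KDM5BΔAP at 200 nM final acts on H3K4me3 peptide (12.5 µM in substrate mix) in pH 7.5 HEPES buffer with Tween-20, 30 min, room temperature.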
IP6K1 inh: inhibitors of human IP6K1 | Q92551 | IP6K1 kinase, ADP-Glo luminescence, 2 h; active compounds read low | activity change, % (series mostly up to about 58 µM) | AID 1645851 | hit rate 0.81% among 140,000; in the data active = activity change below about -25%
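ADP-Glo luminescence measures ADP made by human IP6K1 during a 2 h RT reaction with ATP/IP6 (mix at 1.3 mM/130 uM); top library doses 57.5 and 19.1 uM final.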
Numbers stand for hits; 0 = inactive; ? = inconclusive; - = no result given.

SMILES	KDM5B inhibitor	IP6K1 inh
C=CCCC(CN1CCCOCC1)Oc1cc(C#N)ccn1 (centres undefined)	28.2µM	0
O=C(NCC1CCCO1)c1ccc(-c2ccc(N3CCCCC3)nc2)cc1 (centres undefined)	?	0
COc1ccc2cc(C(=O)N3CCc4nn(C)c(=O)n4CC3)[nH]c2c1	25µM	0
CC(Sc1nc2ccccc2o1)C(=O)N1CCCC1 (centres undefined)	0	-
CCN(CC)C(=O)CCc1c(C)nn(-c2cccc(C)c2)c1Oc1ccc(F)cc1F	0	0
Cc1cc(C)cc(-c2ccc(CN3CCCC3C(=O)NC(C)C)cc2)c1 (centres undefined)	-	0
Cc1cc(C(F)(F)F)nc(CCNC(=O)C2NCCc3[nH]cnc32)n1 (centres undefined)	0	0
Cc1ccc([S+](=O)([O-])N2CCC(C(=O)N3CCC(N4Cc5cccn5C4=O)CC3)CC2)cc1	-	0
COc1ccc2nc([C@H]3CCN(Cc4ccncc4)C3)[nH]c2c1	35µM	0
OCC1(Cc2ccc(F)cc2F)CCCN(c2cnc3ccccc3n2)C1 (centres undefined)	28µM	0
Cn1cc(-c2cccnc2)c2nc(COc3ccccc3)cn2c1=O	0	0
Cc1nn(-c2ccccc2)c2c1C(C1CC1)N(C1CN(C(=O)c3ccc4c(c3)OCO4)C1)C2=O (centres undefined)	-	0
O=C(NCc1cccc(F)c1)N1CCc2nc3cc(-c4ccccc4)[nH]n3c(=O)c2C1	13µM	0
COc1cc(-c2cccs2)cc2c1OCCN(C(=O)c1ccncc1C)C2	0	0
O=C(NCCc1ccc(Cl)cc1)c1ccc2nnc(C3CC3)n2c1	-	0
CCCn1nc(C(=O)Nc2nc3ccccc3s2)c2ccccc2c1=O	0	-
CCN(C)C(=O)CCc1c(C)nn(-c2cccc(C)c2)c1Oc1ccc(F)cc1F	31.6µM	0
Cc1ccc(C(=O)NCC(=O)NCCc2c[nH]c3ccccc23)cc1C	0	-
O=C(NC1CCCN(c2ccc3nnc(-c4ccccc4)n3n2)C1)c1ccncc1 (centres undefined)	-	0
CC(C)NC(=O)C1CCc2nnc(CNC(=O)c3ccccc3)n21 (centres undefined)	0	0
Cc1ccc(-c2cc(N3CCC(CNC(=O)c4ccc[nH]4)CC3)n[nH]2)cc1	?	0
O=C(Nc1ccc(F)c(Cl)c1)c1cc2n(n1)CC(c1ccc3c(c1)OCO3)OC2 (centres undefined)	32µM	0
COc1ccc(-c2cnc3[nH]cc(CC(=O)N4CCNC(=O)C4)c3c2)cc1	35µM	0
CCOC(=O)C(Cc1cc(N2CCN(S(=O)(=O)c3c(Cl)cccc3Cl)CC2)ccc1Cl)OC (centres undefined)	-	0
COc1ccc2cc(C(=O)N3CCN(C)CC3)[nH]c2c1	0	-
SMILES	KDM5B inhibitor	IP6K1 inh
CN(C)C[C@@H]1CN(c2ncccn2)C[C@H]1NC(=O)Cc1cccc(Cl)c1	?	0
Cc1nc2cnccn2c1C(=O)NCc1ccc2c(c1)OCO2	-	0
O=C(c1ccc(F)cc1)N1CCN(c2nnc3ccccn23)CC1	28.2µM	0
O=C(O)CCCC1OC(CCCC(=O)O)OC(CCCC(=O)O)O1 (centres undefined)	0	-
COc1cccc(-c2cn3cc(C(=O)N(C)C)nc3s2)c1	-	0
CCc1ccc(N2CC(c3noc(-c4ccc5c(c4)OCO5)n3)CC2=O)cc1 (centres undefined)	32µM	0
O=C(NCc1nnc2n1C(C(=O)O)CC2)c1ccc(F)cc1 (centres undefined)	45µM	0
Cn1nccc1OCc1cn2c(=O)n(C)cc(-c3cccc(OCc4ccccc4)c3)c2n1	39.8µM	0
CN(C)CCN(C)C(=O)c1ccc2c(c1)NC(C)(CCCCc1ccccc1)CO2 (centres undefined)	0	0
COc1ccccc1-c1nc2cnccn2c1NCCC(=O)N1CCc2ccccc21	28µM	0
O=C(NCC(F)(F)F)c1ccc2nnc(-c3cncc(Cl)c3)n2c1	-	0
O=C(Nc1ccc(F)cc1)C1CC(=O)N(c2n[nH]c3cccc(F)c23)C1 (centres undefined)	?	0
COCc1cn2c(=O)n(C)cc(-c3ccc(OC)nc3)c2n1	0	0
CCNc1cc(N2CCN(C3CCCCC3)CC2)c2noc3c2c1C(=O)c1ccccc1-3	?	0
C=CCNC(=O)c1cc2cccnn2n1	31.6µM	0
COc1ccc(CN(C)Cc2cccs2)cc1OCC(O)CN1CCN(C)CC1 (centres undefined)	0	0
O=C1CO[C@H]2CCN(Cc3ccncc3Cl)CC[C@@H]2N1c1ccccc1	?	0
Cc1noc(C)c1S(=O)(=O)N1CCOc2ccc(CN3CCOCC3)cc2C1	-	0
Cc1ccc(N2C(=O)c3cccnc3C2Nc2ccc3c(c2)OCO3)cc1 (centres undefined)	0	-
COC(=O)CNC(=O)c1nc(-c2ccc(F)cc2)c2ccccn12	40µM	0
COc1cc(-c2onc(C)c2C(=O)NCCc2ccc(F)cc2)cc(OC)c1OC	28µM	0
Cc1ccsc1C(=O)OCC(=O)c1ccccc1	0	-
CN1CCN(c2cc(=O)c3ccnc(-c4ccc(F)cc4)c3o2)CC1	28µM	0
CC1=C(C)CC(C(=O)N2CCc3ccccc3C2)C(C(=O)O)C1 (centres undefined)	0	-
COc1ccc(NC(=O)c2cc3n(n2)CC(c2ccc(Cl)cc2)OC3)cc1OC (centres undefined)	?	0
SMILES	KDM5B inhibitor	IP6K1 inh
COc1ccc(C(CNC(=O)c2ccc(Br)s2)N2CCCC2)cc1 (centres undefined)	0	-
CN(C)C(=O)c1cc(-c2ccc(C(F)(F)F)cc2)nc2c1cnn2C	-	0
COc1ccc(-c2cnc3[nH]cc(CC(=O)NCCc4ccccn4)c3c2)cc1	35.5µM	0
CN(C)C[C@@H]1CN(c2ncccn2)C[C@H]1NC(=O)Cc1ccc(F)cc1	28.2µM	0
Cc1cccc(OCCc2noc(C3CCCN(C(=O)c4ccoc4)C3)n2)c1 (centres undefined)	-	0
CN(C)C[C@@H]1CN(c2ncccn2)C[C@H]1NC(=O)Cc1c[nH]c2ccccc12	?	0
COC(=O)c1cc(COC(=O)C2COc3ccccc3O2)oc1C (centres undefined)	0	-
N#CC1CCN(C(=O)C2CCN(Cc3ccccc3-c3ccccc3F)CC2)CC1	-	0
O=C(NCC1CC1)c1cc(C2CC2)nc2onc(C3CCCNC3)c12 (centres undefined)	89µM	0
Cc1cc2c(cc1C)CSC(c1cc(Cl)ccc1O)SC2	0	-
S=C(NCCSc1ccc(Cl)cc1)NC1CCCC1	0	-
CCC(C)NC(=O)CNC(=O)c1ccc(-c2cccc(C(F)(F)F)c2)cc1 (centres undefined)	-	0
COc1ccc(-c2cnc3[nH]cc(CC(=O)Nc4cccc(F)c4)c3c2)cc1	?	0
COc1ccc(Cl)cc1-c1ncc2c(n1)OCCN(Cc1ccc(F)cc1F)C2=O	35µM	0
